Experimental data: PubChem BioAssay
“And” between values parts separate entries of the source, which are not always exact repeats. Equal entries are not always repeated. The source made the active and inactive calls.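 The calls were made as follows, unless noted: active = thallium flux through the channel raised or lowered by more than 3 SD from vehicle-only wells, actives on both sides; inactive = the rest.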

Key:
[1] = compounds altering viability of human ES cells (AID 493140; call rule not given here;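 also: cells exposed to compounds for four days before counting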); details: human embryonic stem cell survival screen; stronger effect = higher value
[2] = signal quenchers or enhancers, Cy5 substrate/SSB – biochemical, NIH Clinical Collection, E. coli SSB, artefact control for HCV NS3 helicase inhibitor project (AID 743268; call rule not given here); details: Cy5-oligo bound E. coli SSB, fluorescence interference
[3] = test system: Hepatitis C virus NS3 helicase; assay: blockers of NS3h binding to DNA – biochemical, fluorescence polarization, NIH Clinical Collection, primary screen (AID 743270; call rule not given here); details: NS3 helicase binding to Cy5-dT15 DNA, stronger effect = higher value, concentration not given here
[4] = target: Single-stranded DNA-binding protein (Escherichia coli (strain K12)) (UniProt P0AGE0); assay: SSB-ssDNA binding inhibitors – biochemical, fluorescence polarization, NIH Clinical Collection, counter-screen for HCV NS3 helicase inhibitor project (AID 743271; in the data active = inhibition above about 28%); details: E. coli SSB-DNA binding, stronger effect = higher value, concentration not given here
[5] = compounds distorting NS3 helicase fluorescence signal – biochemical, NIH Clinical Collection, artefact control for HCV NS3 helicase inhibitor project (AID 743272; call rule not given here;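 also: HCV NS3 helicase with a Cy5 labelled single stranded DNA probe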); details: fluorescence interference counterscreen, HCV NS3 helicase assay; stronger effect = lower value
[6] = target: 6-phosphogluconate dehydrogenase, decarboxylating (Homo sapiens) (UniProt P52209); assay: inhibition of human phosphogluconate dehydrogenase – biochemical, recombinant enzyme, NADPH absorbance, primary screen (AID 1159550;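 active = at least 20% inhibition of 6-phosphogluconate dehydrogenase activity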); details: recombinant 6PGD, NADPH absorbance 341 nm; at 10 µM; stronger effect = higher value
[7] = EMT-state selective cytotoxicity in co-culture – imaging, PC-3E GFP, TEM4-18 mCherry, primary screen (AID 1345086;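 active = compounds killing one labelled cell type while sparing the other, by normalised counts and ratio limits, not self-fluorescent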;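 as to all read-outs here: cells exposed to compound for 72 h before imaging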;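 as to red/green cell ratio (normalised): normalised mesenchymal count divided by normalised epithelial count so high means epithelial killing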); details: PC-3E GFP / TEM4-18 mCherry co-culture, imaging cell counts, at 1 µM; for red/green cell ratio (normalised): actives lie on both sides, counts scaled to control wells, 1 = unselective
[8] = MELAS cybrid and Rieske KO viability enhancers – cell-based, MELAS cybrids, Rieske KO mouse fibroblasts, CellTiter-Glo, primary screen (AID 1508586;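 active = mean z-score across replicates of 1.96 or higher in either the MELAS or the Rieske mutant cell line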;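 also: z relative to plate mean and SD of compound and empty wells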); details: low glucose
[9] = target: NAD(+) hydrolase SARM1 (Homo sapiens) (UniProt Q6SZW1); assay: blocking NAD cleavage by SARM1 SAM-TIR – cell lysate, NAD-Glo luminescence (AID 1508614;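 active = compound whose remaining NAD level is above about 45 nM, limit read from the data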;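 also: higher remaining NAD means stronger inhibition of SARM1 NADase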); details: SAM-TIR HEK293T lysate NADase, at 1 µM, stronger effect = higher value
[10] = target: Mitogen-activated protein kinase 7 (Homo sapiens) (UniProt Q13164); assay: Gal4-ERK5 driven luciferase induction – cell-based, HTS, primary screen (AID 1508626;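 active = luciferase signal above three times the same-plate solvent-only control wells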;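 also: luciferase driven by Gal4-ERK5 fusion binding five Gal4 sites before minimal TATA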); details: HeLa Gal4-ERK5 transactivation, 18 h, at 5 µM, stronger effect = higher value
[11] = galactose survival enhancers in mitochondrial complex I cybrids – cell-based, galactose medium, ATP luminescence, primary screen (AID 1645843;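 active = z-score of at least 1.8 in each of two replicates, scored against plate mean and spread of sample wells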;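 also: positive z means more ATP and so rescue of galactose-driven cybrid death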); details: complex I mutant cybrid cells, 72 h, stronger effect = higher value
[12] = test system: F380Y; assay: BK channel mutant inhibitors and activators – cell-based, U2OS BacMam, thallium flux, beta subunits, selectivity assay, profiling panel (AID 1259406); details: U2OS BacMam BK variants, at 30 µM;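 also: initial slope of Thallos dye fluorescence rise after thallium is added; log ratio against the mean of 0.3% DMSO vehicle wells on the same plate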
[13] = test system: F380Y/beta2Delta; assay: as above; details: U2OS BacMam BK variants, at 30 µM
[14] = target: Calcium-activated potassium channel subunit alpha-1 (Homo sapiens) + Leucine-rich repeat-containing protein 26 (Homo sapiens) (UniProt Q12791+Q2I0M4); assay: as above; details: U2OS BacMam BK variants, F380Y/Slo1WT/gamma1, at 30 µM
[15] = test system: R275C; assay: as above; details: U2OS BacMam BK variants, at 30 µM
[16] = test system: R275C/beta1; assay: as above; details: U2OS BacMam BK variants, at 30 µM
[17] = test system: R275C/beta2Delta; assay: as above; details: U2OS BacMam BK variants, at 30 µM
[18] = P. berghei load reduction in hepatocytes – cell-based, HepG2, luciferase luminescence, HepG2 viability, primary screen (AID 624349; in the data active = parasite load remaining mostly below about 12%, no sharp cut-off; inactive = mostly above about 10%;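 also: 100% = mean of DMSO negative control wells on the same plate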); details: P. berghei liver stage in HepG2, luciferase luminescence, concentration not given here; parasite load remaining: stronger effect = lower value; viability: measured here: HepG2 viability without parasites
[19] = viability loss with induced miR-34 in A549 – imaging, A549 dox-inducible miR-34, nuclei and caspase counts, primary screen (AID 1347080;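 active = compounds whose cell count with miR-34 switched on is under 0.7 times the count with it off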); details: A549 miR-34 inducible, Hoechst nuclei count, 48 h
[20] = measured here: epithelial PC-3E GFP cell survival
[21] = measured here: mesenchymal TEM4-18 mCherry cell survival
[22] = MELAS cybrid survival, CellTiter-Glo 48 h, stronger effect = higher value
[23] = Rieske KO mouse fibroblast survival, CellTiter-Glo 72 h
[24] = stronger effect = lower value, cell number ratio, induced over uninduced
[25] = measured here: relative caspase fold change +Dox/-Dox
[26] = measured here: total cells with miR-34 induction, stronger effect = lower value
[27] = measured here: total cells without miR-34 induction

Chain of Mitogen-activated protein kinase 7 (Homo sapiens) (Q13164 whole entry, looked up, the tested form may be a part): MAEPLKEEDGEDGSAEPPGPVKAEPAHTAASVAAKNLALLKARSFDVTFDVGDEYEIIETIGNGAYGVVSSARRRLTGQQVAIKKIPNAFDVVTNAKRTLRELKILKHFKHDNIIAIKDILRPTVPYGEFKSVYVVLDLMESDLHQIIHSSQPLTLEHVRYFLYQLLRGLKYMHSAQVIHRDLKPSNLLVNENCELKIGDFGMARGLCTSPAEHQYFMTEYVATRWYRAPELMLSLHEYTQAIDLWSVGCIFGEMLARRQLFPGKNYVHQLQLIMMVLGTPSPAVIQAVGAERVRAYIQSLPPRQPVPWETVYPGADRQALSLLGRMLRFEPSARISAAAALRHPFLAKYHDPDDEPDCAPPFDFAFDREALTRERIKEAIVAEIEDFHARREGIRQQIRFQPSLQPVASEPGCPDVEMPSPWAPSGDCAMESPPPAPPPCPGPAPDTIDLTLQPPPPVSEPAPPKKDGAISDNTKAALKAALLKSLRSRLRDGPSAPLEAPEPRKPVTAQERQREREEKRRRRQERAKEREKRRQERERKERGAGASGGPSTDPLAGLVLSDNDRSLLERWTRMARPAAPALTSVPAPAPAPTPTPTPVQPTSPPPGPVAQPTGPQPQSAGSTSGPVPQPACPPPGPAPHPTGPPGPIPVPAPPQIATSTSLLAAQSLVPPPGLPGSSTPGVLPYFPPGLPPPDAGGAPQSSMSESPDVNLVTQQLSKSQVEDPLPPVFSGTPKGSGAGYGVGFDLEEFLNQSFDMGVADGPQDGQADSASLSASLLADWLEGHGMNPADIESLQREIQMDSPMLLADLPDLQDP
Chain of 6-phosphogluconate dehydrogenase, decarboxylating (Homo sapiens) (P52209 whole entry, looked up): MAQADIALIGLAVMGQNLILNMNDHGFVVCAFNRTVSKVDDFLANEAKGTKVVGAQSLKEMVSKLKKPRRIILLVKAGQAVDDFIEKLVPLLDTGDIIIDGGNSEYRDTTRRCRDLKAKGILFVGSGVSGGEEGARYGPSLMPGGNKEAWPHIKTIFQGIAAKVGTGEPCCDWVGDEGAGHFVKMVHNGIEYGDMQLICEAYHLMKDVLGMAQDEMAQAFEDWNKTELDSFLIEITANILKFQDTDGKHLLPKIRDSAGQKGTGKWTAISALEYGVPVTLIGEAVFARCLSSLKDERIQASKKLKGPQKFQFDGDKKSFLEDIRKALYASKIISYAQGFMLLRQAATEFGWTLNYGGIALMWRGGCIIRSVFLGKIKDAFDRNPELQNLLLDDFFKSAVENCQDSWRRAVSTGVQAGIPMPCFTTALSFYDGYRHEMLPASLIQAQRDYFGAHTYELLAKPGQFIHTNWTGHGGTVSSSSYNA
Chain of NAD(+) hydrolase SARM1 (Homo sapiens) (Q6SZW1 whole entry, looked up, the tested form may be a part): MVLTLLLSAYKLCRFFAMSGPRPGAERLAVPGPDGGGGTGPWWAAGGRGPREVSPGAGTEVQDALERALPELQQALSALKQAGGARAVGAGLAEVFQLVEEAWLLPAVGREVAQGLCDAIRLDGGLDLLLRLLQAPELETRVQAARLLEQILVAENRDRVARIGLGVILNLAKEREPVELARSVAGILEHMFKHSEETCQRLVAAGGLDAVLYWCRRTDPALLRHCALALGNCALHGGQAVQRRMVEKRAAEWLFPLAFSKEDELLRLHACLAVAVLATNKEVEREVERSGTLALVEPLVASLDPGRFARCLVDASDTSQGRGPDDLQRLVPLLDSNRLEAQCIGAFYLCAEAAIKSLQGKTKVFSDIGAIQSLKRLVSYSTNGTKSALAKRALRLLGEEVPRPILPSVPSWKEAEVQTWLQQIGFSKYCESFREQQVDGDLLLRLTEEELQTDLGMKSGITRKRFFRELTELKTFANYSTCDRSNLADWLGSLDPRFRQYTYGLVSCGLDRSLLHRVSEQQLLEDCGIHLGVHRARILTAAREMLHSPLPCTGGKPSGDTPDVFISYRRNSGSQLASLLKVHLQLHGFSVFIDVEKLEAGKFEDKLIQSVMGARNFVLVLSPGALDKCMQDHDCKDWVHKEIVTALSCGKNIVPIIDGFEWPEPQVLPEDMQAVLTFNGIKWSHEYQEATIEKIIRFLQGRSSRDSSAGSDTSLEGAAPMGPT
Chain of Calcium-activated potassium channel subunit alpha-1 (Homo sapiens) + Leucine-rich repeat-containing protein 26 (Homo sapiens) (Q2I0M4 whole entry, looked up, one chain of several): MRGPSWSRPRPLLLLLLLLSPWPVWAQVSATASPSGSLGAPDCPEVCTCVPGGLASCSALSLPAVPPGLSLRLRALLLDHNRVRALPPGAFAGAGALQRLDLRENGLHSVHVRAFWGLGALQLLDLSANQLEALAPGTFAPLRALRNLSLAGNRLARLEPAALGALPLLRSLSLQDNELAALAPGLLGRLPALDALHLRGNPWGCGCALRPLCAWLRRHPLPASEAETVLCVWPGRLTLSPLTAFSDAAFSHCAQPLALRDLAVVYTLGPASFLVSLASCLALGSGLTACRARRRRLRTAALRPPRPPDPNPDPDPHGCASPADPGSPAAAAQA

## Cn1cc[nH]c1=S
[1]
  survival: 1.42 (inactive)
[2]
  fluorescence ratio: 1.03 (inactive)
[3]
  inhibition: -3.18% (inactive)
[4]
  inhibition: -5.05% (inactive)
[5]
  fluorescence ratio: 1.03 (inactive)
[6]
  inhibition: -12.3% (inactive)
[7]
  red/green cell ratio (normalised): 0.96 (inactive)
[7]; [20]
  normalised cell number: 1.12
[7]; [21]
  normalised cell number: 1.08
[8]; [22]
  z-score: -0.106 (inactive) and 0.275 (inactive) and 0.138 (inactive)
[8]; [23]
  z-score: 0.1 and 0.646 and -0.619
[9]
  remaining NAD: 10 nM (inactive)
[10]
  luciferase signal: 92 AU (inactive)
[11]
  z-score: 1.27 (inactive) and 0.25 (inactive)
[12]
  log fold change Tl+ flux: 0.00366 (inactive)
[13]
  log fold change Tl+ flux: -0.00456 (inactive)
[14]
  log fold change Tl+ flux: -0.014 (inactive)
[15]
  log fold change Tl+ flux: -0.00969 (inactive)
[16]
  log fold change Tl+ flux: -0.000997 (inactive)
[17]
  log fold change Tl+ flux: -0.0252 (inactive)

## CC1(C)SC2C(NC(=O)COc3ccccc3)C(=O)N2C1C(=O)O (stereo not drawn)
[18]
  parasite load remaining: 83.2% (inactive)
  viability: 94.2%
[2]
  fluorescence ratio: 0.71 (active)
[3]
  inhibition: -3.18% (inactive)
[4]
  inhibition: -5.05% (inactive)
[5]
  fluorescence ratio: 1.01 (inactive)
[6]
  inhibition: 3.81% (inactive)
[19]; [24]
  fold change: 0.993 (inactive)
[19]; [25]
  fold change: 1.37
[19]; [26]
  cell count: 11000
[19]; [27]
  cell count: 11100
[11]
  z-score: 1.5 (inactive)
[12]
  log fold change Tl+ flux: -0.00633 (inactive)
[13]
  log fold change Tl+ flux: 0.0322 (inactive)
[14]
  log fold change Tl+ flux: -0.0109 (inactive)
[15]
  log fold change Tl+ flux: 0.00635 (inactive)
[16]
  log fold change Tl+ flux: 0.0123 (inactive)
[17]
  log fold change Tl+ flux: -0.0109 (inactive)

## COc1cccc(-c2cc(=O)c3cc(OC)ccc3o2)c1
[6]
  inhibition: -1.86% (inactive)
[7]
  red/green cell ratio (normalised): 1.05 (inactive)
[7]; [20]
  normalised cell number: 0.89
[7]; [21]
  normalised cell number: 0.94

## COc1ccc2c3c1O[C@H]1C[C@@H](O)C=C[C@@]31CCN(C)C2
[1]
  survival: 11.9 (inactive)
[2]
  fluorescence ratio: 1.03 (inactive)
[3]
  inhibition: -2.77% (inactive)
[4]
  inhibition: -3.95% (inactive)
[5]
  fluorescence ratio: 1 (inactive)
[6]
  inhibition: 6.78% (inactive)
[7]
  red/green cell ratio (normalised): 1.15 (inactive)
[7]; [20]
  normalised cell number: 1
[7]; [21]
  normalised cell number: 1.15
[8]; [22]
  z-score: 0.162 (inactive) and -0.253 (inactive)
[8]; [23]
  z-score: 0.459 and -0.846
[9]
  remaining NAD: 10 nM (inactive)
[10]
  luciferase signal: 64 AU (inactive)
[11]
  z-score: 0.28 (inactive) and 0.575 (inactive)
[12]
  log fold change Tl+ flux: 0.0204 (inactive)
[13]
  log fold change Tl+ flux: 0.0272 (inactive)
[14]
  log fold change Tl+ flux: -0.0208 (inactive)
[15]
  log fold change Tl+ flux: 0.0192 (inactive)
[16]
  log fold change Tl+ flux: -0.00593 (inactive)
[17]
  log fold change Tl+ flux: 0.0478 (inactive)

## CCCC1O[C@@H]2C[C@H]3[C@@H]4CCC5=CC(=O)C=C[C@]5(C)[C@H]4[C@@H](O)C[C@]3(C)[C@]2(C(=O)CO)O1 (stereo partly drawn)
[1]
  survival: 0.833 (inactive)
[18]
  parasite load remaining: 14% (inactive) and 67.2% (inactive) and 78.7% (inactive)
  viability: 116% and 115% and 75.3%
[2]
  fluorescence ratio: 1.05 (inactive)
[3]
  inhibition: -1.36% (inactive)
[4]
  inhibition: 1.05% (inactive)
[5]
  fluorescence ratio: 0.99 (inactive)
[6]
  inhibition: -12.1% (inactive)
[8]; [22]
  z-score: -0.382 (inactive)
[8]; [23]
  z-score: -0.0716
[9]
  remaining NAD: 10 nM (inactive)
[10]
  luciferase signal: 96 AU (inactive)
[12]
  log fold change Tl+ flux: 0.198 (active)
[13]
  log fold change Tl+ flux: 0.159 (active)
[14]
  log fold change Tl+ flux: 0.0553 (inactive)
[15]
  log fold change Tl+ flux: 0.0776 (inactive)
[16]
  log fold change Tl+ flux: 0.133 (active)
[17]
  log fold change Tl+ flux: 0.115 (active)

## COc1ccc(-c2oc3c(CC=C(C)C)c(O[C@@H]4O[C@H](CO)[C@@H](O)[C@H](O)[C@H]4O)cc(O)c3c(=O)c2O[C@@H]2O[C@@H](C)[C@H](O)[C@@H](O)[C@H]2O)cc1
[18]
  parasite load remaining: 70.8% (inactive)
  viability: 68.9%
[2]
  fluorescence ratio: 1 (inactive)
[3]
  inhibition: -9.9% (inactive)
[4]
  inhibition: -2.41% (inactive)
[5]
  fluorescence ratio: 0.98 (inactive)
[6]
  inhibition: 4.03% (inactive)
[7]
  red/green cell ratio (normalised): 1.12 (inactive)
[7]; [20]
  normalised cell number: 1.01
[7]; [21]
  normalised cell number: 1.13
[10]
  luciferase signal: 48 AU (inactive)
[12]
  log fold change Tl+ flux: 0.00269 (inactive)
[13]
  log fold change Tl+ flux: -0.0493 (inactive)
[14]
  log fold change Tl+ flux: -0.0341 (inactive)
[15]
  log fold change Tl+ flux: -0.04 (inactive)
[16]
  log fold change Tl+ flux: 0.009 (inactive)
[17]
  log fold change Tl+ flux: -0.0522 (inactive)

## CC(CCc1ccccc1)NCC(O)c1ccc(O)c(C(N)=O)c1 (stereo not drawn)
[1]
  survival: 19.1 (inactive)
[2]
  fluorescence ratio: 1.06 (inactive)
[3]
  inhibition: -2.27% (inactive)
[4]
  inhibition: -5.05% (inactive)
[5]
  fluorescence ratio: 1.02 (inactive)
[6]
  inhibition: 0.489% (inactive)
[7]
  red/green cell ratio (normalised): 1.34 (inactive)
[7]; [20]
  normalised cell number: 0.93
[7]; [21]
  normalised cell number: 1.24
[8]; [22]
  z-score: -0.172 (inactive) and 0.637 (inactive)
[8]; [23]
  z-score: -0.173 and -0.159
[9]
  remaining NAD: 10 nM (inactive)
[10]
  luciferase signal: 116 AU (inactive)
[11]
  z-score: -0.94 (inactive) and 0.995 (inactive)
[12]
  log fold change Tl+ flux: 0.0689 (inactive)
[13]
  log fold change Tl+ flux: 0.0329 (inactive)
[14]
  log fold change Tl+ flux: 0.00974 (inactive)
[15]
  log fold change Tl+ flux: -0.0121 (inactive)
[16]
  log fold change Tl+ flux: 0.0332 (inactive)
[17]
  log fold change Tl+ flux: 0.0956 (inactive)

## CC[C@H](C)C(=O)O[C@H]1CCC=C2C=C[C@H](C)[C@H](CC[C@@H]3C[C@@H](O)CC(=O)O3)[C@H]21
[18]
  parasite load remaining: 95.7% (inactive) and 85.1% (inactive)
  viability: 67.9% and 134%
[2]
  fluorescence ratio: 0.91 (inactive)
[3]
  inhibition: 0.66% (inactive)
[4]
  inhibition: 1.97% (inactive)
[5]
  fluorescence ratio: 0.89 (inactive)
[6]
  inhibition: -1.06% (inactive)
[19]; [24]
  fold change: 0.923 (inactive) and 1.16 (inactive) and 1.1 (inactive)
[19]; [25]
  fold change: 1.44 and 0.292 and 0.944
[19]; [26]
  cell count: 2090 and 1930 and 4610
[19]; [27]
  cell count: 2270 and 1660 and 4180
[8]; [22]
  z-score: 0.801 (inactive) and -1.19 (inactive)
[8]; [23]
  z-score: 0.000262 and -0.468
[9]
  remaining NAD: 10 nM (inactive)
[10]
  luciferase signal: 24 AU (inactive)
[11]
  z-score: -0.615 (inactive) and -0.575 (inactive) and 0.1 (inactive)
